# The supplement of paper PMC9694430
# How the values were obtained:
# Assay in all cases: thermal shift delta Tm vs DMSO control; higher = stronger stabilization (binding)
# Conditions in all cases: 12.5 µM; protein concentration 2 µM
# LOC_OS04G57630-cb004 = system: LOC_OS04G57630-cb004
# Summary of the method: (§1)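 Thermal shift values come from differential scanning fluorimetry on purified rice kinase domains made in E. coli, with melting temperatures obtained from Boltzmann fits. Samples of 19.5 μl held 2 μM kinase, 100 mM potassium phosphate pH 7.5, 150 mM NaCl, 10% glycerol, 5 × SYPRO Orange and compound in DMSO, and were heated from 25°C to 95°C at 0.05°C/s. Each shift is a triplicate mean relative to the DMSO-only protein sample.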
# LOC_OS05G07850-cb002 = system: LOC_OS05G07850-cb002
# Summary of the method: as §1
# LOC_OS05G16824-cb004 = system: LOC_OS05G16824-cb004
# Summary of the method: as §1
# LOC_OS05G28520-cb001 = system: LOC_OS05G28520-cb001
# Summary of the method: as §1
# LOC_OS05G30820-cb001 = system: LOC_OS05G30820-cb001
# Summary of the method: as §1
# LOC_OS05G43570-cb004 = system: LOC_OS05G43570-cb004
# Summary of the method: as §1
# LOC_OS06G16330-cb003 = system: LOC_OS06G16330-cb003
# Summary of the method: as §1
# LOC_OS06G22820-cb001 = system: T1, LOC_OS06G22820-cb001
# T1 sequence (whole entry): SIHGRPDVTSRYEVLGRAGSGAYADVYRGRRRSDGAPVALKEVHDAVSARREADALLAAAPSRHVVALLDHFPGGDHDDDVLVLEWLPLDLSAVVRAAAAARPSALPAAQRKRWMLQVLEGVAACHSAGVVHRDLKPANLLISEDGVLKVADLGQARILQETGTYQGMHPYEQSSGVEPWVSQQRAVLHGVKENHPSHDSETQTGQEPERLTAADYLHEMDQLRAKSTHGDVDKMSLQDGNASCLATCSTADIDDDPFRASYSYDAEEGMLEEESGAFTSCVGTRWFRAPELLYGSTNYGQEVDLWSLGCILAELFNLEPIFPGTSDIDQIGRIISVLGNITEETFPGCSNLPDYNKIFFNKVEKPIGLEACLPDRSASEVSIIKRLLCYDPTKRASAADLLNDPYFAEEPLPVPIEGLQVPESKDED
# Summary of the method: as §1
# LOC_OS07G06570-cb004 = system: LOC_OS07G06570-cb004
# Summary of the method: as §1
# LOC_OS07G07230-cb001 = system: LOC_OS07G07230-cb001
# Summary of the method: as §1
# 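Note: purified Escherichia coli-expressed rice kinase domain construct.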
# Sequence of LOC_OS06G16330-cb003 (as listed by the source): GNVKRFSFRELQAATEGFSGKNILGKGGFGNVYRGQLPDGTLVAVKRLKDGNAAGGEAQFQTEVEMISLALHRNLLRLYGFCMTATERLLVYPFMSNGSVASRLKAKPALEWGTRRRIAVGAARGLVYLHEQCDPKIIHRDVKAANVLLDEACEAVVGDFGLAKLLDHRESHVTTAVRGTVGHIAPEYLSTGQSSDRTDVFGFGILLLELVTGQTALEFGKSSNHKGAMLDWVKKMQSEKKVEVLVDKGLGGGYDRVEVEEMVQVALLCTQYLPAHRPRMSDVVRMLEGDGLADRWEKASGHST
Compound,thermal shift delta Tm (LOC_OS04G57630-cb004) [°C],thermal shift delta Tm (LOC_OS05G07850-cb002) [°C],thermal shift delta Tm (LOC_OS05G16824-cb004) [°C],thermal shift delta Tm (LOC_OS05G28520-cb001) [°C],thermal shift delta Tm (LOC_OS05G30820-cb001) [°C],thermal shift delta Tm (LOC_OS05G43570-cb004) [°C],thermal shift delta Tm (LOC_OS06G16330-cb003) [°C],thermal shift delta Tm (LOC_OS06G22820-cb001) [°C],thermal shift delta Tm (LOC_OS07G06570-cb004) [°C],thermal shift delta Tm (LOC_OS07G07230-cb001) [°C]
COc1cccc(-n2c(=O)[nH]c3cc(Cl)n(-c4ccc(-c5cccc(OC)c5O)cc4)c3c2=O)c1,0.32,-0.83,-0.73,0.37,0.41,0.59,-0.14,0.65,1.02,0.5
Cn1c(=O)c(Oc2ccc(F)cc2F)cc2cnc(NC(CCO)CCO)nc21,-0.25,0.33,-2.67,0.51,0.63,0.19,-0.27,0.72,1.46,0.54
FC(F)(F)c1ccc(Nc2nc3ccc(Oc4ccnc(-c5ncc(C(F)(F)F)[nH]5)c4)cc3[nH]2)cc1 [Raf265 derivative],1.36,0.46,7.37,1.01,0.29,1.6,1.16,0.73,1.65,0.27
COc1ccc(Oc2cc(NCCC(F)(F)F)c3ncc(-c4ccc(C(=O)NC5CC5)c(C)c4)n3n2)c(F)c1F,0.38,2.11,-2.18,1.04,0.67,0.63,0.09,0.73,-0.39,1.65
O=c1c(O)c(-c2cc(O)c(O)c(O)c2)oc2cc(O)cc(O)c12 [Myricetin],0.92,4.43,1.57,0.55,0.97,1.55,6.62,1.33,-1.03,0.47
CC(C)(C#N)c1ccc(N2C(=O)OCc3cnc4ccc(-c5cnc6ccccc6c5)cc4c32)cc1,0.16,1.96,-0.65,0.5,0.58,0.71,0.44,0.89,1.76,0.63
O=C1Nc2ccc(CN3C(=O)CSC3=O)cc2/C1=C/c1cc(CN2CCOCC2)c[nH]1,1.02,6.39,8.47,0.01,0.12,0.23,9.36,1.05,1.86,0.48
Cc1n[nH]c2ncc(C(=O)N3CCC[C@H]3c3ccc(Cl)cc3)cc12,0.01,0.81,-6.54,0.03,0.26,0.19,0.11,0.56,1.74,0.45
CCc1cccc(CC)c1NC(=O)N1Cc2[nH]nc(NC(=O)c3ccc(N4CCN(C)CC4)cc3)c2C1,0.89,5.74,1.16,0.11,0.78,0.47,2.93,1.47,1.26,0.12
CC[C@@](C)(Nc1ccnc(-c2c[nH]c3ncccc23)n1)C(=O)NCC(F)(F)F [Decernotinib (VX-509)],0.07,9.28,2.45,0.87,0.49,0.57,8.57,0.47,0.54,0.24
C=CC(=O)N1CC[C@@H](Oc2nc(Nc3ccc(N4CCC(N5CCN(C)CC5)CC4)cc3)c(C(N)=O)nc2CC)C1 [Naquotinib(ASP8273)],3.28,13.1,11.6,1.04,0.55,0.27,10,0.25,1.6,0.69
COc1cc2ncnc(Nc3ccc(Oc4ccccc4)cc3C)c2cc1OC,0.31,8.78,-9.65,0.23,0.05,-0.01,2.86,0.95,1.5,0.54
CC[C@@H]1C(=O)N(C)c2cnc(Nc3ccc(C(=O)NC4CCN(C)CC4)cc3OC)nc2N1C1CCCC1,-0.45,0.42,1.14,0.12,0.28,0.24,0.39,0.4,0.75,0.09
CN1CCC(COc2cnc(-c3cccc(Cn4nc(-c5cccc(C#N)c5)ccc4=O)c3)nc2)CC1,0.46,0.61,-1.27,0.69,0.42,0.46,0.55,0.49,1.28,0.18
CC(C)c1cnn2c(NCc3ccccc3-n3cccn3)nc(OC3CCCNC3)nc12 (stereo not given),0.19,0.48,1.46,0.66,0.31,0.57,0.17,1.22,0.4,-0.33
Cc1ccc(-n2nc(C(C)(C)C)cc2NC(=O)NCc2cc(F)ccc2Oc2ccc3c(cnn3CCO)c2)cc1 [Pexmetinib (ARRY-614)],5.61,7.46,-1.5,0.41,0.66,0.54,3.89,0.91,0.14,-0.6
CC(C)CC(NC(=O)C(Cc1ccccc1)NC(=O)C(CCC(N)=O)NC(=O)C(Cc1ccc(O)cc1)NC(=O)C(C)NC(=O)CNC(=O)C(CCCCN)NC(=O)C(Cc1c[nH]c2ccccc12)NC(=O)C(NC(=O)C(Cc1c[nH]c2ccccc12)NC(=O)C(CCCCN)NC(=O)CNC(=O)C(CC(N)=O)NC(=O)C(CCC(=O)O)NC(=O)C(Cc1c[nH]c2ccccc12)NC(=O)C(NC(=O)C(Cc1c[nH]c2ccccc12)NC(=O)C(CO)NC(=O)CNC(=O)C1CCCN1C(=O)C(Cc1c[nH]c2ccccc12)NC(=O)C(CCC(N)=O)NC(=O)C(Cc1ccccc1)NC(=O)CNC(=O)C(N)Cc1c[nH]cn1)C(C)O)C(C)O)C(=O)NC(CCCCN)C(=O)NCC(=O)NCC(=O)NCC(=O)NCC(=O)NC(CO)C(=O)NC(CCCNC(=N)N)C(=O)NC(CCCNC(=N)N)C(=O)NC(CCCNC(=N)N)C(=O)NC(CCCNC(=N)N)C(=O)NC(CCCNC(=N)N)C(=O)NC(CCCNC(=N)N)C(=O)NC(CCCNC(=N)N)C(=O)NC(CCCNC(=N)N)C(=O)NC(CCCNC(=N)N)C(=O)O (stereo not given),0.42,3.56,2.71,0.07,0.42,1.33,0.39,1.2,0.27,0.04
COC(=O)c1ccc2c(c1)NC(=O)/C2=C(\Nc1ccc(N(C)C(=O)CN2CCN(C)CC2)cc1)c1ccccc1 [Nintedanib (BIBF 1120)],1.08,1.57,9.2,0.54,0.35,0.43,0.71,0.4,0.96,0.42

Compound,thermal shift delta Tm (LOC_OS04G57630-cb004) [°C],thermal shift delta Tm (LOC_OS05G07850-cb002) [°C],thermal shift delta Tm (LOC_OS05G16824-cb004) [°C],thermal shift delta Tm (LOC_OS05G28520-cb001) [°C],thermal shift delta Tm (LOC_OS05G30820-cb001) [°C],thermal shift delta Tm (LOC_OS05G43570-cb004) [°C],thermal shift delta Tm (LOC_OS06G16330-cb003) [°C],thermal shift delta Tm (LOC_OS06G22820-cb001) [°C],thermal shift delta Tm (LOC_OS07G06570-cb004) [°C],thermal shift delta Tm (LOC_OS07G07230-cb001) [°C]
CN1CCN(c2ccc(OC(F)(F)F)c(Nc3ncc4c(n3)-c3c(c(C(N)=O)nn3CCO)CC4)c2)CC1,2.32,0.85,-0.84,0.63,0.48,0.54,0.46,0.49,1.36,0.02
CCOc1cn(-c2ccc(F)cc2C)nc1C(=O)Nc1ccc(Oc2ccnc3cc(OC)c(OC)cc23)c(F)c1,2.05,11.1,-0.65,0.31,0.28,0.24,3.99,0.19,0.82,0.19
COc1ccc(-c2ccc3ncc4c(c3c2)n(-c2ccc(N3CCNCC3)c(C(F)(F)F)c2)c(=O)n4C)cn1,0.96,10.2,2.52,0.28,0.54,0.36,4.63,0.38,0.59,0.06
Cn1cnc2c(F)c(Nc3ccc(Br)cc3Cl)c(C(=O)NOCCO)cc21 [Selumetinib (AZD6244)],-0.08,-0.01,-2,0.43,0.51,0.42,0.02,0.61,0.8,0.42
CN1c2ccccc2C(=O)Nc2cnc(Nc3ccc(N4CCC(O)CC4)cc3)nc21,2.68,11.7,3.76,0.16,1.15,0.33,8.37,0.43,0.89,1.4
CC1=C(C(=O)Nc2ccc3[nH]ncc3c2)C(c2ccc(F)cc2)NC(=O)N1 (stereo not given),0.17,1.88,-1.25,0.01,0,1.03,1.01,0.88,1.97,0.55
C[C@H](NC(=O)/C(C#N)=C/c1cccc(Br)n1)c1ccccc1,-1.13,-0.94,-17.3,-0.45,0.31,-0.67,-1.56,0.13,0.17,-0.47
O=C(NC(NC(=S)Nc1ccc(F)c([N+](=O)[O-])c1)C(Cl)(Cl)Cl)C(c1ccccc1)c1ccccc1 (stereo not given),1.38,8.68,0.69,1.84,1.61,2.15,0.69,1.79,1.83,0.79
O=c1cc(N2CCOCC2)oc2c(-c3cccc4c3sc3ccccc34)cccc12,-0.76,0.31,-2.7,0.25,0.1,-0.66,-1.48,0.17,0.25,-0.42
CC(C)(CO)n1cc(C(=O)c2cncc(NC(=O)Cc3ccc(Cl)cn3)c2)c2cnc(N)nc21,0.34,5.09,-0.67,0.14,0.02,0.18,2.22,0.45,1.47,0.34
Cc1ccc([N+](=O)[O-])cc1S(=O)(=O)N(C)/N=C/c1cnc2ccc(Br)cn12,1.58,1.88,3.43,1.13,0.85,1.49,7.74,0.41,1.41,0.94
COc1ncc(-c2cc(-c3ncc(CN4C[C@@H](C)O[C@@H](C)C4)o3)c3cn[nH]c3c2)cc1NS(C)(=O)=O,0.12,1.71,-0.4,0.61,0.21,0.39,-0.32,0.44,0.86,0.19
CCn1c(C(=O)N(C2CC2)C2CC2)cc2c3c(ncn3C)c(Nc3cc(C)n(C)n3)nc21,0.17,6.42,2.92,0.88,0.47,0.51,2.11,0.64,1.49,0.76
Nc1nc(N)c2nc(-c3cccc(O)c3)c(-c3cccc(O)c3)nc2n1,0.04,5.27,-5.41,0.94,0.79,0.92,0.76,0.53,1.54,0.2
COc1ccc2c(Oc3ccc(NC(=O)c4c(C)n(CC(C)(C)O)n(-c5ccccc5)c4=O)nc3)ccnc2c1,1.04,9.73,-1.1,0.15,0.52,1.07,5.11,0.68,0.62,-0.14
CN1CCN(CCOc2cc(OC3CCOCC3)c3c(Nc4c(Cl)ccc5c4OCO5)ncnc3c2)CC1 [Saracatinib (AZD0530)],0.78,7.68,3.59,0.24,0.41,0.7,7.52,0.89,1.29,0.13
COc1cc(OC)c(/C=C/S(=O)(=O)Cc2ccc(OC)c(NCC(=O)O)c2)c(OC)c1,0.06,0.2,-0.41,0.21,0.62,0.71,-0.1,0.75,0.87,0.29
"CO[C@H]1C[C@@H]2CC[C@@H](C)[C@@](O)(O2)C(=O)C(=O)N2CCCC[C@H]2C(=O)O[C@H]([C@H](C)C[C@@H]2CC[C@@H](OP(C)(C)=O)[C@H](OC)C2)CC(=O)[C@H](C)/C=C(\C)[C@@H](O)[C@@H](OC)C(=O)[C@H](C)C[C@H](C)/C=C/C=C/C=C/1C [Ridaforolimus (Deforolimus, MK-8669)]",-0.31,0.02,-1.14,0.42,0.41,0.24,-0.22,0.77,1.03,0.31
